The source of these data is PubChem BioAssay AID540364 (The Scripps Research Institute Molecular Screening Center, 2011).

The whole screen tested about 360,000 compounds, of which about 2,000 (0.56%) were called active. This is one part of a sample in which actives are shown more often than they occur.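 How the source made its calls: active means activation above the average of all compounds screened plus 3 SD, cutoff fixed separately per campaign (cut at about 7.5% in these data); inactive means the rest.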

A short description of the experiment: FXN promoter activators, primary screen, cell-based, luciferase luminescence, HEK293 lucGAA850 (AID 540364).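 Further: 0% = DMSO wells and 100% = 10 µM SAHA wells.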 The settings on record: HEK293 lucGAA850 FXN promoter luciferase reporter, 24 h; at 6 µM; active compounds read high; percent of 10 µM SAHA response.
As to `N#CC1=C(SCc2ccc(C#N)cc2)N=C(N)C(c2nc(-c3ccccc3)cs2)C12CCCCC2` (configuration not stated), the activation is 9.79% (active).

With `COCCNc1ncnc2c1ncn2[C@H]1CN(CCN2CCOCC2)C[C@@H](CO)O1`, the activation is 0.56% (inactive).

Regarding `O=[N+]([O-])c1ccc(C=Nc2ccc(Cl)cc2Cl)s1`, the activation is 9.39% (active).

For `Fc1c(F)c(C(F)(F)F)c(F)c(F)c1N1CCN(c2ccc3nnc(C(F)(F)F)n3n2)CC1`, the activation was -0.98% (inactive).

Consider `CCCCc1ccc(NC(=S)N2CCCC(CO)C2)cc1` (configuration not stated), for which the activation is 9.18% (active).

Turning to `Cc1cccc([C@@H]2[C@@H]3C(=O)N(Cc4ccccc4)C(=O)[C@@H]3[C@]3(C)C(=O)N(c4ccc(Br)cc4)C(=O)N23)c1`, the activation was 4.94% (inactive).

With `COC(=O)[C@]1(Cc2ccccc2)N[C@H](CN(C)S(=O)(=O)c2ccc(OC(F)(F)F)cc2)[C@@H]2C(=O)N(Cc3ccccc3)C(=O)[C@@H]21`, the activation is -3.69% (inactive).

Take `COCc1cc(C)nc(Nc2cc(C)ccc2C)c1C#N`: the activation is -0.89% (inactive).

Consider `CC(C)c1cc(C(=O)N/N=C/C(Br)=C/c2ccccc2)n[nH]1`, for which the activation was 9.41% (active).

In the case of `O=C1[C@H]2[C@@H](c3ccc(C(F)(F)F)cc3)N[C@]3(CCCN(Cc4ccc(Cl)cc4)C3=O)[C@H]2C(=O)N1Cc1ccccc1`, the activation is -7.53% (inactive).

For `N#CCSc1nc2c(c(=O)n1Cc1ccccc1)C1(CCCC1)Cc1ccccc1-2`, the activation was -0.71% (inactive).

Consider `Cc1ccc(Sc2ccc(NC(=O)c3ccc(F)cc3)cc2C#N)cc1`, for which the activation is -1.85% (inactive).

On to `c1ccc(-c2c[nH]c(-c3ccccc3)c2)cc1`, for which the activation was 1.7% (inactive).

Consider `O=C(Nc1ccccc1N1CCCC1)c1ccc2ccccc2c1`, for which the activation is 1.86% (inactive).

Regarding `COCOCCn1cc(CN2CCS(=O)(=O)N(Cc3ccc(-c4ccccc4)cc3)C(CC(C)C)C2=O)nn1` (configuration not stated), the activation is -0.25% (inactive).

Take `O=C(NC(CC(=O)N1CCN(c2ccccc2)CC1)c1ccccc1)c1ccccc1Cl` (configuration not stated): the activation was -0.04% (inactive).

Take `CC1=C(C(=O)N2CCOCC2)CC(CC(=O)NCc2cccc3ccccc23)C(=O)N1CCC1=CCCCC1` (configuration not stated): the activation was -1.16% (inactive).

In the case of `CCOC(=O)C1CCN(c2ncnc3c2c(-c2ccccc2)cn3-c2ccc(C)cc2)CC1`, the activation was 0.35% (inactive).

As for `C[C@H]1CN([C@@H](C)CO)C(=O)CCCn2cc(nn2)CO[C@@H]1CN(C)S(=O)(=O)c1ccc(-c2ccccc2)cc1`, the activation was -1.7% (inactive).

On to `COc1ccc([C@@H]2[C@@H]3C(=O)N(C(C)(C)C)C(=O)[C@@H]3[C@]3(Cc4ccccc4)C(=O)N(c4cccc(Br)c4)C(=O)N23)cc1`, for which the activation is 0.35% (inactive).

Take `COc1ccc(C2Nc3ccccc3C(=O)N2Cc2ccccc2)cc1Cn1nnc2ccccc21` (configuration not stated): the activation is -2.6% (inactive).

In the case of `COc1ccc(NC(=O)CSCc2ccc([N+](=O)[O-])cc2)cc1OC`, the activation is 0.83% (inactive).

Consider `O=C(NCC1(N2CCCCC2)CCCCC1)c1ccc(NS(=O)(=O)c2ccc(F)cc2)cc1`, for which the activation is 2.54% (inactive).

With `COc1cccc(Nc2nc(N)c([N+](=O)[O-])c(NCc3ccco3)n2)c1`, the activation was 12.7% (active).

`O=C1[C@H]2[C@@H](c3ccc(C(F)(F)F)cc3)N[C@]3(CCCN(Cc4ccc(Br)cc4)C3=O)[C@H]2C(=O)N1Cc1ccccc1`: the activation is -7.76% (inactive).

In the case of `Cc1ccc(C2NC(=S)NC3=C2N2CCC3CC2)cc1` (configuration not stated), the activation was 1.46% (inactive).

`CCCCCCCCCCCC(=O)O`: the activation was 9.07% (active).

`Cc1ccc(C2Nc3cccc4cccc(c34)N2)cc1`: the activation was 14.9% (active).

Turning to `COc1ccc(S(=O)(=O)NCCCCOc2ccc(Cl)cc2)cc1`, the activation is 1.56% (inactive).

For `COc1ccc(OC)c(NC(=O)c2cnn(-c3ccccc3Cl)c2NC(=O)c2ccco2)c1`, the activation was 2.28% (inactive).

Turning to `COC(=O)[C@]1(Cc2ccccc2)N[C@H](CN(C)S(=O)(=O)c2ccc(F)cc2)[C@@H]2C(=O)N(Cc3ccccc3)C(=O)[C@@H]21`, the activation is -3.95% (inactive).

`CCSC1(SCC)N=C(N)C2(C#N)C(c3ccccc3)NC(C)=CC12C#N` (configuration not stated): the activation was -1.4% (inactive).

`CC/C(=C(/c1ccccc1)c1ccc(OCC[N+](C)(C)C)cc1)c1ccccc1`: the activation was -0.77% (inactive).

For `c1ccc(-c2cc(-c3ccccc3)[nH]n2)cc1`, the activation was 10.4% (active).

As to `CCOCCCNC(=O)c1cc2c(=O)n3ccccc3nc2s1`, the activation was 3.92% (inactive).

With `CCOc1cc(CNCc2ccccn2)ccc1OCC(=O)NC(C)(C)C`, the activation was -1.18% (inactive).

Turning to `CNc1nc(Nc2ccc(C)c(Cl)c2)nc(N)c1[N+](=O)[O-]`, the activation was 17.5% (active).

For the compound `Cc1ccsc1C(=O)NCCc1ccco1`, the activation is 2.23% (inactive).

As to `Cc1cc(OCc2cc(C(=O)NCc3cc(C(C)C)no3)no2)cc(C)c1Cl`, the activation is 8.34% (active).

Consider `CCN1C[C@@H]2[C@@H]3C(=O)N(Cc4ccccc4)C(=O)[C@@H]3[C@](Cc3ccccc3)(C(=O)OC)N2C1=NC1CCCCC1`, for which the activation was 0.85% (inactive).

Consider `COc1ccccc1-c1cc(C(=O)N2CCCCC2)no1`, for which the activation was 3.83% (inactive).

For the compound `CCCc1c(C(=O)O)cnn1-c1ccc(Cl)cc1`, the activation is -0.1% (inactive).

Regarding `CCOC(=O)C1CCN(C(=O)CN2C(=O)NC(C)(c3ccc4cc(OC)ccc4c3)C2=O)CC1` (configuration not stated), the activation was -1.63% (inactive).

Turning to `CCOC(=O)C1CCN(C(=O)Cn2nc(C)c3c(C)n(-c4ccccc4)nc3c2=O)CC1`, the activation is -0.2% (inactive).

In the case of `Cc1ccc(C(NC(=O)C2CCN(CCOc3ccc(Cl)cc3Cl)CC2)c2ccccn2)cc1` (configuration not stated), the activation is 1.16% (inactive).

As for `CCc1nnc(NC(=O)CSc2nnnn2-c2cccc(C(C)=O)c2)s1`, the activation is 0.27% (inactive).

Take `N#CCCCn1c(O)c(N=NC(=O)C(O)c2ccccc2)c2ccccc21` (configuration not stated): the activation is 1.76% (inactive).

For `N#CCSc1nc2ccc(N3CCOCC3)cc2c(=O)n1CCc1ccccc1`, the activation was -2.84% (inactive).

In the case of `CN(Cc1ccccc1)C(=O)C1CCCN(c2ncnc3c2nc2n3CCCCC2)C1` (configuration not stated), the activation was 1.56% (inactive).

Regarding `COc1ccc(C(C#N)Nc2ccc(C)cc2)cc1` (configuration not stated), the activation was -0.7% (inactive).

For the compound `CCOC(=O)C1(C)CCCN(C(=O)c2cccc(Cl)c2)C1` (configuration not stated), the activation was -0.57% (inactive).

`CCN(CCN(C)C)C(=O)c1ccc2nc(C)c(N(C)C(=O)CCc3ccccc3)n2c1`: the activation is 0.72% (inactive).

As for `Cc1c(C(C)(C)O)[nH]c2ccc(C#N)cc12`, the activation was 2.02% (inactive).

Take `COc1ccc(NC(=O)CSc2ccc(-c3ccco3)nn2)c(OC)c1`: the activation is 0.41% (inactive).

Regarding `Cn1nnnc1SCc1cc(=O)[nH]c2ccccc12`, the activation is 0.27% (inactive).

As for `COc1ccc(CNC(=O)[C@@H]2CC=C[C@@H]3CCN(C4CC4)C(=O)[C@@H]32)cc1`, the activation was -0.64% (inactive).

Take `CSc1nsc(SCC(=O)Nc2cc(C(=O)O)ccc2C)n1`: the activation is 0.88% (inactive).

Turning to `COc1cc(S(=O)(=O)N2CCN=C2c2ccccc2)ccc1Cl`, the activation was 2.5% (inactive).

Consider `CCOC(=O)c1ccc(N=C2SC(C(=O)NC)CC(=O)N2CCc2ccccc2)cc1` (configuration not stated), for which the activation was 0.94% (inactive).

In the case of `O=C(/C=C/c1cc2c(cc1Br)OCO2)NCc1ccc(Cl)cc1`, the activation is 1.84% (inactive).

In the case of `Cc1c(NC(=O)CSc2cccc3cccnc23)c(=O)n(-c2ccccc2)n1C`, the activation was 2.68% (inactive).

Consider `CSc1ccc(-c2c(C#N)c(N)nc3c2c(C)nn3-c2ccccc2)cc1`, for which the activation is 0.67% (inactive).

In the case of `Nc1cccc(-c2cc(-c3ccccc3)nc(-c3cccc(N)c3)n2)c1`, the activation was 1.48% (inactive).

In the case of `COc1ccc(NS(=O)(=O)c2ccc3oc(SCC(N)=O)nc3c2)cc1`, the activation was -1.75% (inactive).

As to `Cc1ccc(OCCCCc2c(C)n[nH]c2C)cc1`, the activation is 0.87% (inactive).

Turning to `CN(N)c1nc(N2CCCC2)nc(N2CCCC2)n1`, the activation is 1.2% (inactive).

`CCN1CCN(c2nc(Nc3cccc(F)c3)nc(N)c2[N+](=O)[O-])CC1`: the activation is 3.12% (inactive).

On to `COc1ccc(/C=C2\CCCC3C2=NN(C(=O)c2scnc2C)C3c2ccc(OC)cc2)cc1` (configuration not stated), for which the activation is 1.94% (inactive).

`CC1(C(=O)N/N=C/c2cc3c(cc2Br)OCO3)CC1(Br)Br` (configuration not stated): the activation was 8.27% (active).

Turning to `Cn1c(=O)n(C)c2cc(S(=O)(=O)N3CCCc4ccccc43)ccc21`, the activation was 7.64% (active).

With `O=c1[nH]cnc2c1c(-c1ccccc1)cn2-c1ccc(F)cc1`, the activation was 8.36% (active).

As to `Cc1ccc(C)c(OCCC(=O)OCC(=O)NC(=O)NCc2ccccc2)c1`, the activation is 1.32% (inactive).

In the case of `CC(C)c1ccc(S(=O)(=O)N2CCC3(CC2)OCCO3)cc1`, the activation is -0.76% (inactive).

`COc1cc(C#Cc2ccc3cc(CCCO)oc(=O)c3c2)cc(OC)c1`: the activation was 7.61% (active).

Turning to `CCn1c(=O)c(=O)n(CC)c2cc(S(=O)(=O)N3CCc4ccccc43)ccc21`, the activation is 0.26% (inactive).

In the case of `Cn1cc(S(=O)(=O)Nc2ccc(Cl)cc2Cl)c(=O)n(C)c1=O`, the activation is 1.45% (inactive).

For the compound `CCc1ccc(N(CC(=O)NCc2cccnc2)S(=O)(=O)c2ccccc2)cc1`, the activation was -0.07% (inactive).

As to `O=C(CC1NCCc2ccccc21)Nc1cccc(Cl)c1` (configuration not stated), the activation is 7.89% (active).

In the case of `CC(=O)Oc1ccc(OC(C)=O)c2c1C1C=CC2CC1`, the activation is 0.61% (inactive).

Turning to `COC(=O)c1ccc(CSc2nc3ccccc3c(=O)n2-c2cccc(OC)c2)o1`, the activation was 10.1% (active).

In the case of `CC1(c2ccc(Cl)cc2Cl)NC(=O)N(CC(=O)Nc2cccnc2Cl)C1=O` (configuration not stated), the activation was 0.61% (inactive).

Regarding `Cc1nc(-c2ccc(F)cc2)c(CC(=O)N2CCN(S(=O)(=O)c3ccc(F)cc3)CC2)s1`, the activation is 1.58% (inactive).

As for `CNC(=O)c1cccc2nc3ccccc3nc12`, the activation was 3.97% (inactive).

With `CC(C)Oc1ccc(C(CC(=O)N2CCOCC2)C(C)C)cc1` (configuration not stated), the activation was 2.86% (inactive).

As to `O=C(/C=C/Sc1ncn[nH]1)c1ccc(Cl)cc1`, the activation is 23.3% (active).

For `COCCC(=O)Nc1ccc2c(c1)CN(C(=O)CCOC)CC2`, the activation is 0.49% (inactive).

As to `CCc1nnc(NC(=O)CSc2nnc(COc3ccc(C#N)cc3)n2-c2ccccc2)s1`, the activation is 0.66% (inactive).

Regarding `S=C(NCCCc1cnc[nH]1)NCCCN(Cc1ccc(Cl)c(Cl)c1)c1ccc(Br)cn1`, the activation was -0.12% (inactive).

Take `CN(C(=O)c1ccccc1)c1nccnc1C#N`: the activation is 1.95% (inactive).

With `Cc1cccc(N2C(=O)N3[C@H](c4ccc(F)cc4)[C@@H]4C(=O)N(C5CCCCC5)C(=O)[C@@H]4[C@]3(Cc3ccccc3)C2=O)c1`, the activation was 5.49% (inactive).

As to `O=C1CCN(C(=O)Nc2ccccc2)N1`, the activation was -0.46% (inactive).

For `O=[N+]([O-])/C=C/c1ccc2c(ccn2Cc2ccccc2)c1`, the activation is 15.3% (active).
